For 1 sequence, binding signal results are on record in article PMC7862700, “An all-to-all approach to the identification of sequence-specific readers for epigenetic DNA modifications on cytosine”.

Common to all, as to experiment: DAPPL (digital affinity profiling via proximity ligation, sequencing); 10 mM Tris-HCl pH 7.5, 50 mM NaCl, 1 mM DTT, 4% glycerol, room temperature, 30 min; GST-TFs on glutathione beads, 16-mer random dsDNA library, 0.1% formaldehyde crosslink after washing; high values mean tight binding
One assay concerns the target T1, FEV (Homo sapiens, UniProt Q99581 1-238).
T1 sequence: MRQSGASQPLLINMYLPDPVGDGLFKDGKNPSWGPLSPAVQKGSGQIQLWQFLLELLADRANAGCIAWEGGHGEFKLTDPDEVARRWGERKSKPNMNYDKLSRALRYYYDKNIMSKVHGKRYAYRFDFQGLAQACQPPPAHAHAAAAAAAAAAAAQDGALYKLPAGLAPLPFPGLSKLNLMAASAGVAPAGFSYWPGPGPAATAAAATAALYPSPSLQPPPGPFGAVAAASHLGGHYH
The note with it: protein: recombinant; tags: N-terminal GST; dsDNA, one strand shown. Summed up:
(§1)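 In yeast, human transcription factors were expressed with a GST fusion, then pulled down on glutathione beads and given DNA barcodes. Pooled with a tag-only sample, they were exposed to 200 nmole of a 16-mer random double-stranded DNA library (Tris/NaCl/DTT/glycerol buffer, room temperature, 30 min), washed, crosslinked with 0.1% formaldehyde, proximity-ligated using BsaI/T4 ligase for 1 h at 37 °C, PCR-amplified and read on an Illumina NextSeq500. Each hexamer's frequency of reads for a factor, divided by the matching frequency for the tag-only sample, gives the binding signal.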

The target in another assay is ETV5 (Homo sapiens, UniProt P41161 1-510). The note with it: protein: recombinant; tags: N-terminal GST; dsDNA, one strand shown. A digest of the protocol:
as §1

The next assay has as its target HSF1 (Homo sapiens, UniProt Q00613 1-529). The note with it: protein: recombinant; tags: N-terminal GST; chain copies: 3; dsDNA, one strand shown. Summed up:
as §1

The target of another assay is T2, SPIC (Homo sapiens, UniProt Q8N5J4 1-248).
T2 sequence: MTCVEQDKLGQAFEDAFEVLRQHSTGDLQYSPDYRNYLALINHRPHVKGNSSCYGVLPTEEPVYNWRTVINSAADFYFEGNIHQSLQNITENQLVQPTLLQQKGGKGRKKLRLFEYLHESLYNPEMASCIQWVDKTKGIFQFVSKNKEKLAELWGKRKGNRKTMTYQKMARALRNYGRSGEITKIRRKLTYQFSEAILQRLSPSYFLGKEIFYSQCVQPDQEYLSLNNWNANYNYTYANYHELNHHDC
The following applies: protein: recombinant; tags: N-terminal GST; dsDNA, one strand shown. Summed up:
as §1

The next assay addresses ELF4 (Homo sapiens, UniProt Q99607 1-663). The note with it: protein: recombinant; tags: N-terminal GST; dsDNA, one strand shown. Summed up: as §1
The target in the next assay is T3, ELK4 (Homo sapiens, UniProt P28324-2 1-405).
T3 sequence: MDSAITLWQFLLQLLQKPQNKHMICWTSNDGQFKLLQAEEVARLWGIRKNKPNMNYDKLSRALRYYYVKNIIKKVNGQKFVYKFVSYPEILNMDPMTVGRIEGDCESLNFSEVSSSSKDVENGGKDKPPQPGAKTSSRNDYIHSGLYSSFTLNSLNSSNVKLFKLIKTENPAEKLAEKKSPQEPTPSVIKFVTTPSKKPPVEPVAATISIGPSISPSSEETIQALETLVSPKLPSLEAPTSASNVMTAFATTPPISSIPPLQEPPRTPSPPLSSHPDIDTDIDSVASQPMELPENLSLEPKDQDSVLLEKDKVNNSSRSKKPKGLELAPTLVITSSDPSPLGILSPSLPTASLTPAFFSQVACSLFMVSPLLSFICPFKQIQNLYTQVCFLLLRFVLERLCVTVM
The following applies: protein: recombinant; tags: N-terminal GST; dsDNA, one strand shown. Summed up:
as §1

Another assay addresses T4, ETV2 (Homo sapiens, UniProt O00321 1-342).
T4 sequence: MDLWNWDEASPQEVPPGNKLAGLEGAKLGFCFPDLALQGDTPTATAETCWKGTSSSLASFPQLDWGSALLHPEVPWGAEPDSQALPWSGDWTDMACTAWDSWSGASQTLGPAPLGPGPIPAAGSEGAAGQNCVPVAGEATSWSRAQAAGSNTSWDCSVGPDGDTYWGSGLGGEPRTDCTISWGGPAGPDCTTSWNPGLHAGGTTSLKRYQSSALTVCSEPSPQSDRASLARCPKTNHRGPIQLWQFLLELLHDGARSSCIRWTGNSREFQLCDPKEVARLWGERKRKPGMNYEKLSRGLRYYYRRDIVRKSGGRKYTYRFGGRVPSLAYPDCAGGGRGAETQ
The following applies: protein: recombinant; tags: N-terminal GST; dsDNA, one strand shown. Summed up:
as §1

The target in a further assay is T5, ELF3 (Homo sapiens, UniProt P78545 1-371).
T5 sequence: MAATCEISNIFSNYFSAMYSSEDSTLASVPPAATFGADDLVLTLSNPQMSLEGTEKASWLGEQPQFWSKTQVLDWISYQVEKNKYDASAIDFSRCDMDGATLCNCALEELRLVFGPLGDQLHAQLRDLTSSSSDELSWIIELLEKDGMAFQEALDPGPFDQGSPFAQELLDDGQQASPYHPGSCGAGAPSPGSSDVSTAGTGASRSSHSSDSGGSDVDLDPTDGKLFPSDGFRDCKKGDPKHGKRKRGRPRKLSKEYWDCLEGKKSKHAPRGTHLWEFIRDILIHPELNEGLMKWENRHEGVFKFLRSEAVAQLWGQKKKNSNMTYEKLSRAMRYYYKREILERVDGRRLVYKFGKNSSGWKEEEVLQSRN
The following applies: protein: recombinant; tags: N-terminal GST; dsDNA, one strand shown. A digest of the protocol:
as §1

The next assay deals with CRX (Homo sapiens, UniProt O43186 1-299). The following applies: protein: recombinant; tags: N-terminal GST; dsDNA, one strand shown. Summed up:
as §1

In the next assay the target is ETV1 (Homo sapiens, UniProt P50549 1-477). The following applies: protein: recombinant; tags: N-terminal GST; dsDNA, one strand shown. Summed up:
as §1

In the next assay the target is T6, ERF (Homo sapiens, UniProt P50548 1-548).
T6 sequence: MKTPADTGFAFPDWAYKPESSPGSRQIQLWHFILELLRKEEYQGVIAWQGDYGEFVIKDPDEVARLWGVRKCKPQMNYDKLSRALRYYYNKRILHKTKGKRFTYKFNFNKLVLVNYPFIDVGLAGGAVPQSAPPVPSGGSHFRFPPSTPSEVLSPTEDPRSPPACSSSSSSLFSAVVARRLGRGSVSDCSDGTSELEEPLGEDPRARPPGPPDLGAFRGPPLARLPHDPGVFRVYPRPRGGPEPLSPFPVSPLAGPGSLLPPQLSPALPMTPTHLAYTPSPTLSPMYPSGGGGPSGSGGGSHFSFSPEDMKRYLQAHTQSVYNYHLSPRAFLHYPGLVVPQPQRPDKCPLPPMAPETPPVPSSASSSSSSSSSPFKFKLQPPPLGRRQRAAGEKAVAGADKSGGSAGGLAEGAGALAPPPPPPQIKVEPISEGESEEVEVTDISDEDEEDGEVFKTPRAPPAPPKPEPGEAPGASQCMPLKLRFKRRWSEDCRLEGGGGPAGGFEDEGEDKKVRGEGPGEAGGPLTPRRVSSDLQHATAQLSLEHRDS
The following applies: protein: recombinant; tags: N-terminal GST; dsDNA, one strand shown. A digest of the protocol:
as §1

A further assay concerns the target T7, ETV3L (Homo sapiens, UniProt Q6ZN32 1-361).
T7 sequence: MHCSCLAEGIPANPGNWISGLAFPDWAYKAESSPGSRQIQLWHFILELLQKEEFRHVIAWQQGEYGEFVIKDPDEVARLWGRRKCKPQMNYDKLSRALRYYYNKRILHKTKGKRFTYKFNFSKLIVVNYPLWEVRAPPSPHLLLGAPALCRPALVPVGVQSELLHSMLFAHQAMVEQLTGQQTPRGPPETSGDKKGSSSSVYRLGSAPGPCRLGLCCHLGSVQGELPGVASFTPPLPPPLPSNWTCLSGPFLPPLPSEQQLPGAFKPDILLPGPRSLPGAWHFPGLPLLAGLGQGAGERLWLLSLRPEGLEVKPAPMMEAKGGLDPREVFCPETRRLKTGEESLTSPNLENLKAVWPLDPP
The note with it: protein: recombinant; tags: N-terminal GST; dsDNA, one strand shown. Summed up: as §1

For another assay, the target named is T8, ETS2 (Homo sapiens, UniProt P15036 1-469).
T8 sequence: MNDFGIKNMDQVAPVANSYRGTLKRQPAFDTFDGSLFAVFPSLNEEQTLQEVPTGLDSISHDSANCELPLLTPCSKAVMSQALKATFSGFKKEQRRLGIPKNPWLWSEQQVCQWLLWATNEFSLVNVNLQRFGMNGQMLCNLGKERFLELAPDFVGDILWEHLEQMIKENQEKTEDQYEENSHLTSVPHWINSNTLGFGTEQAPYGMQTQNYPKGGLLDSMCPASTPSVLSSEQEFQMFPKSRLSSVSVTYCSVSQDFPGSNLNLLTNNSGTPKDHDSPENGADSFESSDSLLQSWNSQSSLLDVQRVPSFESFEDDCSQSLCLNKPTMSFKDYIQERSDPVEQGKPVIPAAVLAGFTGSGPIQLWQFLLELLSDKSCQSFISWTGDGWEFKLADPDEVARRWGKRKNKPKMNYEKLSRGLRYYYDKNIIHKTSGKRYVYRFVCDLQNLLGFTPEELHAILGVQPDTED
The following applies: protein: recombinant; tags: N-terminal GST; dsDNA, one strand shown. Summed up: as §1

The next assay concerns the target T9, SPDEF (Homo sapiens, UniProt O95238 1-335).
T9 sequence: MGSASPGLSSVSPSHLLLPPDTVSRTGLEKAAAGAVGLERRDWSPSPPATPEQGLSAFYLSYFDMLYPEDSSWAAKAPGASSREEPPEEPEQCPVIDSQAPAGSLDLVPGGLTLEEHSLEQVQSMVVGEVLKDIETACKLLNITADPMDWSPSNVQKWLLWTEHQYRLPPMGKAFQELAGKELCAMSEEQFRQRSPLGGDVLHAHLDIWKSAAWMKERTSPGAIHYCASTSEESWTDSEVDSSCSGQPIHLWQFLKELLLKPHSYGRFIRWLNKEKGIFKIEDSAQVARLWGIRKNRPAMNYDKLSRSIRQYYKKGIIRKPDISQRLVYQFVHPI
The following applies: protein: recombinant; tags: N-terminal GST; dsDNA, one strand shown. A digest of the protocol:
as §1

For another assay, the target named is T10, ETV7 (Homo sapiens, UniProt Q9Y603 1-341).
T10 sequence: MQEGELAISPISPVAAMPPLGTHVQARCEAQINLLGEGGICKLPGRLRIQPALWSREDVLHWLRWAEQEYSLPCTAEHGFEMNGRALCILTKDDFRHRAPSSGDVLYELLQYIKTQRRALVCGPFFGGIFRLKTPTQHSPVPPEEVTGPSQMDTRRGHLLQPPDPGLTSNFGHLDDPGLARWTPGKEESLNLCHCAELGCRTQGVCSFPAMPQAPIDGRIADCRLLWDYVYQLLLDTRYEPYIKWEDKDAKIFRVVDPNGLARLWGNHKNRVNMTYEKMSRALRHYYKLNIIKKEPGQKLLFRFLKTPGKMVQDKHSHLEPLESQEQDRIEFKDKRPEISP
The following applies: protein: recombinant; tags: N-terminal GST; dsDNA, one strand shown. Summed up:
as §1

Another assay has as its target T11, ELF5 (Homo sapiens, UniProt Q9UKW6-2 1-255).
T11 sequence: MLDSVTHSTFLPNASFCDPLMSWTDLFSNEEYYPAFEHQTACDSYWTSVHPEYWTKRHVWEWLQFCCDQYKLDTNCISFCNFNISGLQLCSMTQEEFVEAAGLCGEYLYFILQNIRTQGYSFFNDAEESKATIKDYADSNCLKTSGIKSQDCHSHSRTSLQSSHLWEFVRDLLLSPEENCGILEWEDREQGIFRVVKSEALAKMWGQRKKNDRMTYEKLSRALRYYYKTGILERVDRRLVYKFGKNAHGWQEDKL
The note with it: protein: recombinant; tags: N-terminal GST; dsDNA, one strand shown. Summed up:
as §1

The target in a further assay is T12, ETV3 (Homo sapiens, UniProt P41162-2 1-143).
T12 sequence: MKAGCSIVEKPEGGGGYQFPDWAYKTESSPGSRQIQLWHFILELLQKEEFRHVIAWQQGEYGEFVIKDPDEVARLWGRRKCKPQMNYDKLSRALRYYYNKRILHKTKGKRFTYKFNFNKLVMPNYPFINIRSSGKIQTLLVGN
The note with it: protein: recombinant; tags: N-terminal GST; dsDNA, one strand shown. Summed up:
as §1

The target in another assay is ETV6 (Homo sapiens, UniProt P41212 1-452). The note with it: protein: recombinant; tags: N-terminal GST; dsDNA, one strand shown. Summed up: as §1
ETV6, sequence (P41212 whole entry): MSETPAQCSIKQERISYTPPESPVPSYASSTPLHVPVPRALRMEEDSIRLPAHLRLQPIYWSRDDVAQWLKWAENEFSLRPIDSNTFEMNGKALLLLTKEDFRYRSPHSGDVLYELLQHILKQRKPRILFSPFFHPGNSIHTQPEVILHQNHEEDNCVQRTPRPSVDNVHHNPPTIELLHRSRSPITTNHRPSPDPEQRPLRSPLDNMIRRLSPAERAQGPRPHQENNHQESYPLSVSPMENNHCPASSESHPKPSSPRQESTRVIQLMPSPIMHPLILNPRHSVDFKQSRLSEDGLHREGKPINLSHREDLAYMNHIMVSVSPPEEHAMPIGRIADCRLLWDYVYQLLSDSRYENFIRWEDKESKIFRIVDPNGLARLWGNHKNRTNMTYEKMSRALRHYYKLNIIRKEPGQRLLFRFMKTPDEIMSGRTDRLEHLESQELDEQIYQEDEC

ELF4, sequence (Q99607 whole entry): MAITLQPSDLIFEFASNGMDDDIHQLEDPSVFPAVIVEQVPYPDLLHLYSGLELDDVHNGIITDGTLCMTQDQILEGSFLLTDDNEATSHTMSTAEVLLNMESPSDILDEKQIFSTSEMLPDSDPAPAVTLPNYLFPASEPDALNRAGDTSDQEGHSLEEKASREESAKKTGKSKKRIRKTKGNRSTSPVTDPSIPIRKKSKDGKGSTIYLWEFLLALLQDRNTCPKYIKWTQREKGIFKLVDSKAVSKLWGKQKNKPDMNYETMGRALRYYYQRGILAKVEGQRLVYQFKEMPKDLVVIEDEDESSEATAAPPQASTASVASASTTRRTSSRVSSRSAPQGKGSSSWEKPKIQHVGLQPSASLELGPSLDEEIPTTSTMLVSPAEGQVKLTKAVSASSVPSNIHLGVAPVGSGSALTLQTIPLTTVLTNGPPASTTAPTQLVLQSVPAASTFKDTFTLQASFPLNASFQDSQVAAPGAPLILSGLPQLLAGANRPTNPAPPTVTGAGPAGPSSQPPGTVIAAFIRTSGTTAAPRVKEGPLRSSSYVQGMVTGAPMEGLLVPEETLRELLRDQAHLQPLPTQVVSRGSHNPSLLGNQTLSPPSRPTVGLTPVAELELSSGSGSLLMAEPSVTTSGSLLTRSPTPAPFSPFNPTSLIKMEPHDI
ETV5, sequence (P41161 whole entry): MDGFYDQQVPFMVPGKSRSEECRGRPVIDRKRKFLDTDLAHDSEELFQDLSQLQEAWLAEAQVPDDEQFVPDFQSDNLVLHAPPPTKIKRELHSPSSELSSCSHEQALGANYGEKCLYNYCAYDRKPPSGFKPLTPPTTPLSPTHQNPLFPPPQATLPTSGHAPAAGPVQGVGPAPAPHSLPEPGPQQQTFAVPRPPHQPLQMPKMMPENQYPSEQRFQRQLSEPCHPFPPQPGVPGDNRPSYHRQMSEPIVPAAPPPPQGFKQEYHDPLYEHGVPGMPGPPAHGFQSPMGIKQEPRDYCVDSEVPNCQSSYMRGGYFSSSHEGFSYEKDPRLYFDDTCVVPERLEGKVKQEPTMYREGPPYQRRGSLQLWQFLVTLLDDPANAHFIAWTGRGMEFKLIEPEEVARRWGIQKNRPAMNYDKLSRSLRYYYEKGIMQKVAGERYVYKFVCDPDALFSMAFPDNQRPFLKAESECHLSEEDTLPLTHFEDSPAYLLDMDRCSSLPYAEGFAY
HSF1, sequence (Q00613 whole entry): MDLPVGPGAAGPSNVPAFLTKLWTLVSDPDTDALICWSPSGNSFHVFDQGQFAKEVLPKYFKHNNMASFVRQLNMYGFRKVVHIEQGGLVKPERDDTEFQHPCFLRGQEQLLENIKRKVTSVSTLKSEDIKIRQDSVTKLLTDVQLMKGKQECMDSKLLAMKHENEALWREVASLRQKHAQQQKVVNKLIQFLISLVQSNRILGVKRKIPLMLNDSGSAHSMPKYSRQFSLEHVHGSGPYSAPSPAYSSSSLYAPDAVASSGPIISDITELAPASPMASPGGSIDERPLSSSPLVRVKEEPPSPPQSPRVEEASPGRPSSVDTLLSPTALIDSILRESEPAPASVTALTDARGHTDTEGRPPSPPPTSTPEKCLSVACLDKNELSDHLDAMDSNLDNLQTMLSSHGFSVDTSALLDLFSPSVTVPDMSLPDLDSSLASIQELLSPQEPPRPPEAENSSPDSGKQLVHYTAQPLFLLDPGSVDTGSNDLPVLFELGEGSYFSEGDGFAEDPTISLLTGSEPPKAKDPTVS
CRX, sequence (O43186 whole entry): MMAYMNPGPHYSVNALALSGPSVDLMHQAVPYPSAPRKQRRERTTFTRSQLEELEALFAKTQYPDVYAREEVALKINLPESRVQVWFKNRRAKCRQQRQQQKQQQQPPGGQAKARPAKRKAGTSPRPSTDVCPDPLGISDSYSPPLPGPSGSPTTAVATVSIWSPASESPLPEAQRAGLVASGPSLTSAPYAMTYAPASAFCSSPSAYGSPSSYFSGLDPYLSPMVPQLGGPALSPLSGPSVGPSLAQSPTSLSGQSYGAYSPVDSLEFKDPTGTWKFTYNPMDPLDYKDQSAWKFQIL
ETV1, sequence (P50549 whole entry): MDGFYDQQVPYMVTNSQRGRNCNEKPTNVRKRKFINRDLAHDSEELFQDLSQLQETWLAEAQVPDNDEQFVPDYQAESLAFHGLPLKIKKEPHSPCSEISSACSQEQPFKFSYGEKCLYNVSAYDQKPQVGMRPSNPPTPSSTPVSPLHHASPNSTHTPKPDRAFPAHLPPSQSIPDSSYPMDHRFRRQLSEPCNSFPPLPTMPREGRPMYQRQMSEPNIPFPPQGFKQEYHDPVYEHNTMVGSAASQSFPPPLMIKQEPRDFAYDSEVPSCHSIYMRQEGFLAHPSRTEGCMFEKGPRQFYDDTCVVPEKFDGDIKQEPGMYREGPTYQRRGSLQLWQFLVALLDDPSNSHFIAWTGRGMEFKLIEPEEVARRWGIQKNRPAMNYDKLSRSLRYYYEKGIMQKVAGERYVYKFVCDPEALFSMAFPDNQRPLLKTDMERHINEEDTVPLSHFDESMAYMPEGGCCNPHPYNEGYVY

CACGCT: the binding signal with FEV was 1.32 fold enrichment (6-mer frequency, TF over GST control); in the assay with ETV5, 1.34 fold enrichment (6-mer frequency, TF over GST control); with HSF1, 1.19 fold enrichment (6-mer frequency, TF over GST control); with SPIC, 1.23 fold enrichment (6-mer frequency, TF over GST control); in the assay with ELF4, 1.43 fold enrichment (6-mer frequency, TF over GST control); with ELK4, 1.36 fold enrichment (6-mer frequency, TF over GST control). The binding signal with ETV2 was 1.27 fold enrichment (6-mer frequency, TF over GST control); with ELF3 it was 1.4 fold enrichment (6-mer frequency, TF over GST control); in the assay with CRX, 1.17 fold enrichment (6-mer frequency, TF over GST control); with ETV1, 1.34 fold enrichment (6-mer frequency, TF over GST control); with ERF it was 1.35 fold enrichment (6-mer frequency, TF over GST control); with ETV3L it was 1.37 fold enrichment (6-mer frequency, TF over GST control). Moreover, the binding signal with ETS2 was 1.31 fold enrichment (6-mer frequency, TF over GST control); with SPDEF, 1.35 fold enrichment (6-mer frequency, TF over GST control); in the assay with ETV7 it was 1.36 fold enrichment (6-mer frequency, TF over GST control); with ELF5, 1.25 fold enrichment (6-mer frequency, TF over GST control); in the assay with ETV3 it was 1.37 fold enrichment (6-mer frequency, TF over GST control); in the assay with ETV6, 1.34 fold enrichment (6-mer frequency, TF over GST control).
